Data as given in PubChem BioAssay AID1345085 (National Center for Advancing Translational Sciences (NCATS), 2018).
Results filed as inconclusive are left out. Activity calls are given as the source filed them. Calls come from the whole dose curve; as a rule, active = well fitted cell-killing curve with a large enough effect; inconclusive = small, poorly fitted or top-dose-only effect, or effect the other way; inactive = no such curve, though single readings can be large or run the other way.

Test system: CAOV3
Experiment: Confirmatory qHTS for gynecologic anti-cancer compounds from libraries of approved drugs and bioactive compounds; note: nearly all actives have a fitted effect of over 55% in size
Conditions: gynecologic cancer cell panel viability, ATPlite luminescence, 48 h; series mostly up to 57.6 µM; activity change, negative = viability loss: at the top concentration
Summary of the method: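 Viability is measured as ATP-dependent luciferase light using ATPlite, read 15 min after reagent addition at room temperature. Compounds, in DMSO, span 57.5 uM down to 0.977 nM over 11 threefold steps for 48 h.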
% is set by controls: 0 for no effect and ±100 for the full control effect; potency is the fitted concentration of half-maximal effect.

Row | SMILES | activity change, negative = viability loss | Potency
1 | CN(c1nccc(=O)[nH]1)C1CCN(c2nc3ccccc3n2Cc2ccc(F)cc2)CC1 | 3.5% (inactive) | 
2 | Cc1ccc(C(=O)N(CCCN)C(c2oc3cc(Cl)ccc3c(=O)c2Cc2ccccc2)C(C)C)cc1 (stereo unspecified) |  | 27300 nM (active)
3 | CC(=O)OC12COC1CC(O)C1(C)C(=O)C(O)C3=C(C)C(OC(=O)C(O)C(NC(=O)OC(C)(C)C)c4ccccc4)CC(O)(C(OC(=O)c4ccccc4)C21)C3(C)C (stereo unspecified) | 17.5% (inactive) | 
4 | CC[C@@]1(O)C(=O)OCc2c1cc1n(c2=O)Cc2cc3c(CN(C)C)c(O)ccc3nc2-1 |  | 544 nM (active)
5 | COc1ccc(-c2ccc3c(N4CCOCC4C)nc(N4CCOCC4C)nc3n2)cc1CO (stereo unspecified) | -2.81% (inactive) | 
6 | Cn1cc(-c2[nH]c3cc(NC(=O)[C@H](N)C4CCCCC4)cc4c3c2C=NNC4=O)cn1 |  | 3850 nM (active)
7 | Nc1ccn([C@@H]2O[C@H](CO)[C@@H](O)C2(F)F)c(=O)n1 |  | 217 nM (active)
8 | CCS(=O)(=O)c1cccc(-c2cc(C(=O)NC3CCN(C)CC3)c(C)c3[nH]c4ncc(C)cc4c23)c1 |  | 672 nM (active)
9 | CCc1nc(C(N)=O)c(Nc2ccc(N3CCC(N4CCN(C)CC4)CC3)c(OC)c2)nc1NC1CCOCC1 |  | 6720 nM (active)
10 | O=C(c1ccc(/C=C/c2n[nH]c3ccccc23)cc1)N1CCNCC1 |  | 19300 nM (active)
11 | Cc1csc(NC(=O)c2sc3nc4c(c(C(F)(F)F)c3c2N)CCC4)n1 |  | 1720 nM (active)
12 | Cc1ccc(C(=O)Nc2cccc(C(F)(F)F)c2)cc1-c1ccc2nc(NCCN3CCOCC3)ncc2c1 |  | 24300 nM (active)
13 | OC[C@H]1O[C@@H](n2cnc3c(=S)nc[nH]c32)[C@H](O)[C@@H]1O |  | 1370 nM (active)
14 | CCN(CC)CCOc1ccc(/C(=C(\Cl)c2ccccc2)c2ccccc2)cc1 |  | 100000 nM (active)
15 | CC(C)CC(=O)Nc1n[nH]c2c1CN(C(=O)C1CCN(C)CC1)C2(C)C |  | 1220 nM (active)
16 | O=c1cc(CN2CCOCC2)occ1OCCCCCSc1ccnc2cc(C(F)(F)F)ccc12 | -24.7% (inactive) | 
17 | COC(C(=O)N1Cc2[nH]nc(NC(=O)c3ccc(N4CCN(C)CC4)cc3)c2C1)c1ccccc1 (stereo unspecified) |  | 1530 nM (active)
18 | COc1ccc(-c2cc3nccn3c(Nc3ncccc3C(N)=O)n2)cc1OC | -6.41% (inactive) | 
19 | Nc1nc(Cl)nc2c1ncn2C1OC(CO)C(O)C1F (stereo unspecified) |  | 544 nM (active)
20 | COc1ccc(OC)c(-c2nnc3ccc(-c4ccc(OC)c(O[C@@H]5CCOC5)c4)nn23)c1 |  | 8630 nM (active)
21 | O=C1N(c2ccccc2)c2ccccc2C1(Cc1ccncc1)Cc1ccncc1 | 12.6% (inactive) | 
